Experiments:
Settings in all cases: concentration: 1 μM, replicates: in singlicate; n = 1
ULK3 = tested on: ULK3
VEGFR2 = tested on: T1, VEGFR2
T1 construct: gene KDR

VPS34 = tested on: T2, VPS34
T2 construct: gene PIK3C3

VRK2 = tested on: VRK2
WEE1 = tested on: WEE1
WEE2 = tested on: WEE2
WNK1 = tested on: WNK1
WNK2 = tested on: WNK2
WNK3 = tested on: WNK3
WNK4 = tested on: WNK4
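Further: KINOMEscan kinase panel screen.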

SMILES	%Inh (ULK3) [%]	%Inh (VEGFR2) [%]	%Inh (VPS34) [%]	%Inh (VRK2) [%]	%Inh (WEE1) [%]	%Inh (WEE2) [%]	%Inh (WNK1) [%]	%Inh (WNK2) [%]	%Inh (WNK3) [%]	%Inh (WNK4) [%]
O=C(Nc1ccc2c(c1)OCO2)NC1CCN(c2ccnc(NCc3ccc(F)cc3)n2)CC1 [GSK1379859]	0	0	7	0	12	0	0	0	0	13
O=C(NCc1cccs1)c1cc(C(=O)c2c(Cl)cccc2Cl)c[nH]1 [GW823670]	0	0	0	0	2	5	0	0	0	0
CN(C)c1cc(-c2ccc3c(N)n[nH]c3c2)nc(N)n1 [GSK2219329]	9	3	0	0	3	1	3	0	15	32
CCCNC(=O)Nc1ccc(Oc2ncnc3ccn(C)c23)cc1	30	13	34	0	0	13	0	3	0	0
COc1cc2ncn(-c3cc(OCc4ccncc4)c(C(N)=O)s3)c2cc1OC [GSK336313]	9	7	5	0	33	15	7	0	10	0
COc1ccc(-c2cc3c(C)nc(N)nc3n([C@H]3CC[C@H](OCCO)CC3)c2=O)cn1	3	0	0	0	0	0	0	0	0	0
COC(=O)c1c(-c2ccccc2)c2cc(Br)ccc2c(=O)n1Cc1ccc(NC(=O)CCC(=O)O)cc1	16	0	0	0	0	21	0	26	0	0
CCc1ccc(-c2ccc3c(c2)-c2nn(C)cc2S(=O)(=O)N3C)cc1	0	0	0	14	21	0	6	0	0	0
COc1ccc(Nc2nccc(N3CCC(NS(=O)(=O)c4ccc(NC(C)=O)cc4)C3)n2)cc1 (stereo not drawn) [GSK1379729]	42	0	92.3	16	37	11	24	38	0	29
COc1cc(Nc2nccc(N3CCC(NC(=O)C(C)c4ccc(Cl)cc4)C3)n2)cc(OC)c1OC (stereo not drawn) [GSK1379757]	42	0	0	0	30	0	9	0	15	10
Cc1nnc(-c2ccc(C)c(-c3ccc(C(=O)O)cc3)c2)o1 [GW608005]	0	3	0	0	0	0	30	0	15	0
COc1cc2ncn(-c3cc(OCc4ccc(S(C)(=O)=O)cc4)c(C(N)=O)s3)c2cc1OC [GW869979]	22	20	33	2	0	0	0	58	0	51
Nc1ncnc2c1ncn2-c1cccc2ccccc12 [SKF-97184]	30	0	56	29	0	0	15	0	29	15
COc1cc(Nc2ccnc3ccc(C(F)(F)F)cc23)cc(OC)c1OC [GW577382]	14	0	0	27	11	14	8	13	27	0
CCc1nc(-c2cccc(C)c2)c(-c2ccncc2)s1	12	0	0	0	0	0	0	0	0	0
COc1cccc(C2=C(Nc3cccc(C(=O)O)c3)C(=O)NC2=O)c1 [SB-390770]	9	11	34	16	0	7	3	18	5	0
COc1ccc(-c2cc3c(C)nc(N)nc3n([C@H]3CC[C@H](O)CC3)c2=O)cn1	0	0	0	0	0	0	0	0	0	18
Cc1ccccc1COc1cc(-n2cnc3cc(Cl)ccc32)sc1C(N)=O [GW813349]	0	11	84	0	4	5	0	0	6	0

SMILES	%Inh (ULK3) [%]	%Inh (VEGFR2) [%]	%Inh (VPS34) [%]	%Inh (VRK2) [%]	%Inh (WEE1) [%]	%Inh (WEE2) [%]	%Inh (WNK1) [%]	%Inh (WNK2) [%]	%Inh (WNK3) [%]	%Inh (WNK4) [%]
COc1cccc(C2=C(N(C)c3ccccc3)C(=O)NC2=O)c1 [SB-334865]	12	1	0	10	4	0	8	0	20	15
Cc1ccc(Oc2ccc(Nc3ncnc4cc[nH]c34)cc2C)cn1	22	15	20	0	0	0	0	0	10	0
Nc1nccc2scc(-c3ccc4c(c3)CCN4C(=O)Cc3ccccc3)c12 [GSK2576924]	12	5	0	0	14	0	17	26	27	0
CN1C(=O)C(Nc2ccccc2)=C(c2ccccc2)C1=O [SB-300079]	7	0	30	19	51	1	0	0	33	26
Nc1n[nH]c2ncc(-c3ccccc3)cc12 [SB-517081]	14	16	0	11	17	2	12	0	27	35
COC(=O)c1c(-c2ccccc2)c2cc(Br)ccc2c(=O)n1Cc1ccc(S(C)(=O)=O)cc1	13	0	0	0	0	16	0	13	0	0
Nc1ncnc2c1ncn2-c1ccc(Cl)cc1 [AH2635]	2	0	0	15	0	11	0	0	34	32
Fc1cccc(CSc2nnc(-c3ccc4c(c3)CCO4)o2)c1	11	0	13	5	0	16	0	14	0	0
CCn1c(-c2nonc2N)nc2ccccc21 [SB-693162/GW549034]	20	40	2	0	0	0	0	39	0	6
CCC(=O)c1c(-c2ccccc2)c2cc(Cl)ccc2c(=O)n1Cc1cc(S(C)(=O)=O)n(CCC(C)(C)O)n1	0	2	0	0	0	0	0	31	0	25
CC(C)(C)c1ccc(C(=O)Nc2cn3cc(-c4ccccc4)ccc3n2)cc1	12	0	0	1	6	0	0	0	0	16
Nc1nc(N)c2nc(-c3ccccc3)[nH]c2n1 [SKF-12778]	30	0	0	5	8	0	9	9	11	17
O=C(NCCNc1ccnc(Nc2ccc(F)cc2)n1)Nc1ccc2c(c1)OCO2 [GSK1379882]	21	9	0	0	13	6	5	18	30	12
OCCCNc1nccc(-c2c(-c3cccc(C(F)(F)F)c3)nn3cc(C(F)(F)F)ccc23)n1 [GW630813]	0	3	0	18	0	0	0	0	33	85
O=C(Nc1n[nH]c2nc(-c3ccccc3)c(Br)cc12)C1CC1 [SB-708998]	11	2	0	0	0	0	2	0	9	0
COc1cc(OC)cc(-c2cc3cnc(N)nc3nc2NC(=O)NC(C)(C)C)c1	0	36	0	0	0	5	0	0	0	0
C[C@@H]1CC[C@H](C(=O)NC2CCCCC2)CN1c1cc(-c2ccc3c(N)n[nH]c3c2)nc(N)n1 [GSK2291363]	11	8	31	0	34	26	16	4	21	0
Cn1c(=O)c(F)c(Nc2ccc(I)cc2F)c2c(=O)n(OC[C@H](O)CO)cnc21	13	0	0	0	29	4	0	0	0	11
